Screening results as filed in PubChem.
The list is not random: actives were taken first. Their share in the collection is about 1.2%.
RGS4-Gao reg = human RGS4-Galphao interaction regulation | P09471 | Multiplexed bead flow cytometry, RGS4-Galphao binding; actives lie on both sides | binding response (% of control), % at 10 µM | hit rate 0.33% among 220,000 | AID 1415; in the data active means binding response below about 49% or above about 150%; inactive means in between;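 further: fluorescent Galphao activated with aluminum fluoride binding bead-coupled RGS4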
Target sequence (P09471 whole entry, looked up): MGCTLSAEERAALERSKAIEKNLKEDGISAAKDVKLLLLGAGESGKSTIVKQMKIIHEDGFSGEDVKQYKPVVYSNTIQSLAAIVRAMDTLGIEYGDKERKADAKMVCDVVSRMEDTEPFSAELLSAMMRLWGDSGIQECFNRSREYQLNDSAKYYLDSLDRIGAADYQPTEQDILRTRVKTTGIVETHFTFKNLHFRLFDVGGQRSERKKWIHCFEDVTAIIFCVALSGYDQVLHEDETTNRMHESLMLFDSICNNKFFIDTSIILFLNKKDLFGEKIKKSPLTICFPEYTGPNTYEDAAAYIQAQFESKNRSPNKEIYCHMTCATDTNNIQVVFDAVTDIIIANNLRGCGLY
Avidin fluor = compound fluoresces at 488/530 nm on avidin beads; compound fluorescence 488/530 nm, flow cytometry; active compounds read high; fluorescence (KMESF) at 10 µM; hit rate 0.38% among 220,000; AID 1775; in the data active means fluorescence above about 47
GSH bead fluor = compound fluoresces at 488/530 nm on GSH beads; GSH beads flow cytometry, compound fluorescence 488/530 nm; active compounds read high; fluorescence (KMESF) at 10 µM; hit rate 0.25% among 190,000; in the data active means fluorescence above about 89;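 further: glutathione beads carrying GST-tagged Bcl family fusion proteins plus one bare bead set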
RGS7-Gao reg = regulators of human RGS7-Galphao interaction | P09471 | Multiplexed bead flow cytometry, RGS7-Galphao binding; actives lie on both sides | binding response (% of control), % at 10 µM | hit rate 0.35% among 220,000 | AID 1439; in the data active means binding response below about 49% or above about 150%; inconclusive means no clear call, values can overlap the other calls; inactive means in between;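 further: fluorescent Galphao held in activated GDP-AlF4 state binding bead-coupled RGS7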
RGS16-Gao HTS = RGS16-Galphao interaction regulator (human); O15492+P09471; bead-based flow cytometry RGS16-Galphao binding, fluorescence; actives lie on both sides; binding response (% of control), % at 10 µM; hit rate 0.38% among 220,000; call rule not given here;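 further: Galphao activated by GDP with aluminum fluoride before binding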
Target sequence (O15492 whole entry, looked up): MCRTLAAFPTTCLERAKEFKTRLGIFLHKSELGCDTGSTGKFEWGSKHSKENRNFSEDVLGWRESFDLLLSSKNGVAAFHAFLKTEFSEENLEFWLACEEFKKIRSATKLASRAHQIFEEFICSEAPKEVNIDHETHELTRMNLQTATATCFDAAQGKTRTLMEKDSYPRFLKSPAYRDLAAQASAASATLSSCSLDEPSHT
Target sequence (P09471 whole entry, looked up): as the sequence (P09471 whole entry, looked up) above
RGS8-Gao reg = human RGS8-Galphao interaction regulation; response (percent of control binding), % at 10 µM; hit rate 0.34% among 220,000; P09471; AID 1423; multiplexed bead flow cytometry, RGS8-Galphao binding; actives lie on both sides; in the data active means response below about 60% or above about 140%; inactive means in between;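 further: Galphao activated as the GDP aluminium fluoride complex binding bead-coupled RGS8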
Of the large screens only hits and unclear results are named; the others gave an inactive call; [ ] = remark or other dose.

OCCN1CCOCCN(CCO)CCOCC1	none
Cc1c(N=Nc2c(-c3ccc([N+](=O)[O-])cc3)[nH]n(C(N)=S)c2=O)cccc1[N+](=O)[O-]	none
CCc1ccc(OCc2nnc(SCCN3CCOCC3)n2C)cc1	GSH bead fluor 260
CCOC(=O)c1cnc(SCc2cccc(C)c2)nc1N	none
Cc1ccc2c(CSc3nnc(C4CC4)n3N)cc(=O)oc2c1	GSH bead fluor 262
CCCn1nnc(NC(=O)c2cccc(OCC)c2)n1	none
CN(C)c1ccc(/C=C2\SC(=S)N(Nc3ncc(C(F)(F)F)cc3Cl)C2=O)cc1	Avidin fluor 56
CCOc1ccc(N2C(=O)CC(Sc3nc(C)cc(C)n3)C2=O)cc1 (configuration not stated)	none
Cc1ccnc2nc(C(=O)N3CCN(c4ccc(F)cc4)CC3)nn12	GSH bead fluor 249
CCCc1nnc(NC(=O)c2cn(CC)c3cc(N4CCN(C)CC4)c(F)cc3c2=O)s1	RGS7-Gao reg inconclusive (no result: GSH bead fluor)
Cc1ccc([N+](=O)[O-])cc1NC(=O)/C=C/C(=O)O	RGS7-Gao reg inconclusive (no result: GSH bead fluor)
Cn1cncc1C(=O)c1ccccc1	RGS7-Gao reg inconclusive (no result: GSH bead fluor)
CCOC(=O)N1CCN(c2cc(NCCO)c([N+](=O)[O-])c3nonc23)CC1	Avidin fluor 103
CCOc1ccccc1N1CC(C(=O)Nc2cccc(S(=O)(=O)N3CCCCC3)c2)CC1=O (configuration not stated)	Avidin fluor 54, RGS7-Gao reg inconclusive
CCOc1ccc(S(=O)(=O)Nc2ccc(C(=O)N/N=C(\C)c3ccc(-n4ccnc4)cc3)cc2)cc1	Avidin fluor 50
CCOC(=O)COc1c(Br)cc(/C=C2\SC(=O)N(CC(=O)N3CCCC3)C2=O)cc1OC	Avidin fluor 80
O=S(=O)(N/N=C/c1ccc(F)cc1)c1ccccc1	none
NC(=O)c1ccc2c(=O)n3c(-c4cccs4)csc3nc2c1	RGS7-Gao reg inconclusive (no result: GSH bead fluor)
COC(=O)CSc1nnc(SCc2ccc(OC)cc2)s1	Avidin fluor 50
COc1cc(NC(=O)C2CC2)c(OC)cc1NC(=O)CCC(=O)NC1CCN(Cc2ccccc2)CC1	none
Cc1cc(C(=O)CSc2nnc(-c3ccccc3)n2Cc2ccc3c(c2)OCO3)c(C)n1C	none
CCNc1nc(NCC)nc(Oc2ccc(C(=O)OC)cc2)n1	RGS7-Gao reg inconclusive (no result: GSH bead fluor)
COc1ccc(NC(=O)c2coc3ccccc23)cc1OC	GSH bead fluor 259
COc1ccc(NC(=O)CSc2nc(-c3ccc(C)cc3)cc(C(F)(F)F)c2C#N)cc1	none
O=C(O)C1CC=CCC1C(=O)Nc1cccc(Cl)c1 (configuration not stated)	GSH bead fluor 277
c1csc(CSc2nc3ccccc3s2)c1	GSH bead fluor 276
CCc1nc2c(oc3ccccc32)c(=O)[nH]1	none
Cc1cc(C(=O)CNCc2ccco2)c(C)n1-c1ccc(F)cc1	GSH bead fluor 248
Cc1ccc(S(=O)(=O)N(C)Cc2nc(-c3ccncc3)no2)cc1	Avidin fluor 50
CCOc1ccc(N2C(=O)/C(=C/c3cccs3)N(C)C2=S)cc1	none
O=C(Nc1ccccc1)N1CCN(S(=O)(=O)c2ccccc2)CC1	none
O=C(O)CCNc1cc2ccccc2cc1C(=O)O	GSH bead fluor 255
CC1=C(C(=O)OCC2CCCO2)C(c2coc3ccccc3c2=O)C2=C(CC(C)(C)CC2=O)N1 (configuration not stated)	none
CC1(C)Cc2c(sc3nnn(CC(=O)Nc4ccccc4)c(=O)c23)CO1	Avidin fluor 92, RGS7-Gao reg inconclusive (no result: GSH bead fluor)
COc1ccc(Cc2nc(-c3ccc(Cl)cc3)no2)cc1	none
O=C(CNS(=O)(=O)c1c(Cl)cccc1Cl)OCC(=O)N1CCN(c2ccccc2)CC1	none
Cc1oc2c(O)c(O)ccc2c(=O)c1-c1cnn(-c2ccccc2)c1	RGS4-Gao reg 42.5, RGS7-Gao reg 46.4
O=C(COc1ccc2ccccc2c1)N1CCN(C(=O)c2cccnc2)CC1	Avidin fluor 85
CC(C)COc1ccc(/C(O)=C2/C(=O)C(=O)N(CCN(C)C)C2c2ccncc2)cc1 (configuration not stated)	none
COC(=O)c1ccccc1NC(=O)C(=O)NCc1ccncc1	RGS7-Gao reg inconclusive
COC(=O)CSc1cc(C(=O)c2nccn2C)c2ccccc2n1	GSH bead fluor 271
CCCc1nn(C)c2c(=O)[nH]c(-c3cc(S(=O)(=O)Nc4ccc(NC(C)=O)cc4)ccc3OCC)nc12	RGS7-Gao reg inconclusive (no result: GSH bead fluor)
COc1ccc(NC(=O)CCN2CCN(S(=O)(=O)c3cc(Cl)ccc3Cl)CC2)cc1	Avidin fluor 60
Cc1noc(C)c1CSc1nc2ccccc2n1C	GSH bead fluor 240
Cc1ccc(-n2c3c(c(=O)[nH]c2=O)C(NS(=O)(=O)c2ccc(C)cc2)(C(F)(F)F)C(=O)N3)cc1 (configuration not stated)	none
c1ccc(CCC2CCCCN2Cc2nc(-c3ccc4c(c3)OCO4)no2)nc1 (configuration not stated)	none
Cc1ccc(C(=O)NC2c3ccccc3-c3ccccc32)cc1	Avidin fluor 60
COc1cc(OC)c(-c2nc3c[n+](CC(=O)c4ccccc4)ccc3n2C)cc1OC	none
CCOc1cc(/C=N/Nc2nc(-c3cccs3)c(NC(C)=O)s2)ccc1O	RGS7-Gao reg inconclusive (no result: GSH bead fluor)
CCN(CC)S(=O)(=O)c1ccc(NC2CCCc3ccccc32)nc1 (configuration not stated)	none
CC(=O)c1cccc(NC(=O)NCCc2c[nH]c3ccccc23)c1	RGS7-Gao reg inconclusive (no result: GSH bead fluor)
CCOP(=O)(OCC)C(NC(=O)/C=C/c1ccc(OC)cc1)c1ccccc1 (configuration not stated)	none
Cc1cccc(C)c1N1CCc2cn[nH]c21	Avidin fluor 48
COCCN1C(=O)c2ccccc2C(C(=O)NCc2ccco2)C1c1c[nH]c2ccccc12 (configuration not stated)	Avidin fluor 47
Cc1ccc(NC(=S)NNC(=O)c2nnn(-c3ccccc3)c2C)cc1	none
CCC1(CC)C(=O)NC(=O)NC1=NCCc1ccc(O)cc1	Avidin fluor 75
O=C(NCc1ccccn1)c1nc(-c2ccc(C(F)(F)F)cc2)no1	none
CC1=C(C)CC(C(=O)Nc2cccc(Cl)c2)C(C(=O)O)C1 (configuration not stated)	none
c1ccc2c(c1)CCCC2NC1=NCCC1 (configuration not stated)	GSH bead fluor 256
Cc1cc(C(=O)N2CCN(C(c3ccccc3)c3ccccc3)CC2)no1	Avidin fluor 52
CCc1nc2ccccc2c(=O)n1NC(=O)c1c(O)c2ccccc2n(CC)c1=O	none
CCn1c(N)c(C(=O)NC)sc1=S	GSH bead fluor 87
Cc1ccnc2nc(C(=O)NC3=NCCS3)nn12	none
CCOc1ccc(CC(=O)NNC(=S)NC2CCCCC2)cc1OCC	GSH bead fluor 128
